Compound activity: PubChem BioAssay, National Center for Advancing Translational Sciences (NCATS)
This is a sample that favours compounds with a hit; in the whole collection about 9.4% have one here.
FLuc modulator – qHTS profiling assay for firefly luciferase inhibitor/activator using purifed enzyme and Km concentrations of substrates (counterscreen for miR-21 project) | Luciferin 4-monooxygenase (Photinus pyralis), P08659 | purified FLuc, Km substrates, luminescence inhibition | Potency, µM (titrated, usually from 57.5 µM), for inactives: at the highest dose activity change, negative = inhibition, most hits filed as inhibitors | 360,000 tested, 6.9% active | AID 588342, 2011;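 further: plate controls were vehicle for no effect and reference inhibitor for full effect; nearly all actives have a fitted effect of over 55% in size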
Target sequence (P08659 whole entry, looked up): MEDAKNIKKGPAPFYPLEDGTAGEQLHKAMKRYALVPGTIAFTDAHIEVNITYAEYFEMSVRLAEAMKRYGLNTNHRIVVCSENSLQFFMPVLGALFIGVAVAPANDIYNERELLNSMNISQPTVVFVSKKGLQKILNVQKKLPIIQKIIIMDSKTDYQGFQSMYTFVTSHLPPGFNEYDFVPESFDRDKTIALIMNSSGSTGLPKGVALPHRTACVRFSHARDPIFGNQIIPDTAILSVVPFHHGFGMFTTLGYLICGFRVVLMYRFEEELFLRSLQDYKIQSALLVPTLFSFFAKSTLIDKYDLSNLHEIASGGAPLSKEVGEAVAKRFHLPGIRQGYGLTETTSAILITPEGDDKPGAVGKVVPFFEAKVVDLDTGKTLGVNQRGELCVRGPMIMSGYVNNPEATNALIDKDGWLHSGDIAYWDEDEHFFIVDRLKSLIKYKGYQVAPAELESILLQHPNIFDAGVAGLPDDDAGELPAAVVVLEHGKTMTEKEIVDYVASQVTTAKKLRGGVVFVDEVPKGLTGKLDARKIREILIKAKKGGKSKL
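Biochemical qHTS of compounds, final roughly 60 µM downward over six points, against 10 nM purified firefly luciferase using Km concentrations of substrates (10 uM D-luciferin, 10 uM ATP) in Tris acetate pH 7.5 buffer; luminescence output.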
ELG1 genotox – qHTS screen for small molecules that induce genotoxicity in human embryonic kidney (HEK293T) cells expressing luciferase-tagged ELG1 | HEK293T ELG1-luciferase reporter, luminescence, 16 h | Potency, µM (doses to about 46 µM), inactives show at the top dose activity change, positive = activation, actives largely listed as activators | 330,000 tested, 1.3% active | AID 504466, 2011; further: % of control where 0% means no effect; nearly all actives have a fitted effect of over 60% in size
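Quantitative HTS format in 1536-well plates. HEK293T ELG1-luciferase reporter cells receive test compound and are incubated 16 hr at 37 °C, 5% CO2; ONE-Glo added, 30 min room temperature, then luminescence read.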
ELG1 repair inh – qHTS screen for small molecules that inhibit ELG1-dependent DNA repair in human embryonic kidney (HEK293T) cells expressing luciferase-tagged ELG1; HEK293T ELG1-luciferase reporter, luminescence, 16 h; DNA damage induced by 5-fluorouridine; Potency, µM (titrated, usually from 46.1 µM), without a hit: top-dose activity change, negative = inhibition, most hits filed as inhibitors; 330,000 tested, 2.3% active; AID 504467, 2011; further: on the % scale 0 is the no-effect control and ±100 the full control effect; nearly all actives have a fitted effect of over 55% in size
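Quantitative HTS, concentration-response format. 2,000 cells/well co-treated with 5-fluorouridine and compound, 16 hr in 5% CO2 at 37 °C; ONE-Glo luminescence read after 30 min.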
Rab9 promoter act – qHTS Assay for Rab9 Promoter Activators; Huh7 Rab9 promoter-luciferase reporter, luminescence, 24 h; Potency, µM (titrated, usually from 9.22 µM), inactives show at the top dose activation, negative = inhibition, most hits filed as activators; 320,000 tested, 2.8% active; AID 485297, 2010; further: % of control where 0% means no effect; nearly all actives have a fitted effect of over 60% in size
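Rab9 promoter-driven luciferase in stably transfected Huh7 cells; 1500 cells/well rested 2 h, exposed to compound in DMSO for 24 h at 37 °C, 5% CO2. Luminescence read 10 min after adding luciferase reagent at ambient temperature.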
SMN2 splice enh – qHTS Assay for Enhancers of SMN2 Splice Variant Expression; Potency, µM (top dose mostly 46.1 µM), inactives show at the top dose activity change, positive = activation, most hits filed as activators; HEK293 SMN2-luciferase splicing reporter, luminescence, 30-36 h; 210,000 tested, 2.8% active; further: % of control where 0% means no effect; nearly all actives have a fitted effect of over 55% in size
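HEK293 cells carry an SMN2 minigene-luciferase reporter in which exon 7 inclusion puts luciferase in frame. Cells were seeded at 2000 cells/well, attached for 10-12 hours, then exposed to compounds for 30-36 hours at 37C before ONE-Glo luminescence.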
NPC1 promoter act – qHTS Assay for NPC1 Promoter Activators; Huh7 NPC1 promoter luciferase reporter, 24 h; Potency, µM (highest dose often 9.22 µM), for inactives: top-dose activation, actives largely listed as activators; 320,000 tested, 2.4% active; AID 485313, 2010; further: % of control where 0% means no effect; nearly all actives have a fitted effect of over 60% in size
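Compounds in DMSO were transferred onto Huh7 NPC1-luciferase reporter cells pre-incubated 2 h; after 24 h at 37 °C, Amplite reagent was dispensed and luminescence recorded 10 min later.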
Numbers without * were called inactive; u = inconclusive; x = no result shown; [ ] = another dose, or the depositor's remark. The call rests on the fitted dose curve; in most records, active means well fitted curve in the direction sought with a large enough effect; inconclusive means small, poorly fitted or top-dose-only effect, or another doubt; inactive means no such curve, though single readings can be large; an effect the other way counts as inactive or inconclusive. Potency means the concentration at half of the fitted maximal effect.

SMILES	FLuc modulator	ELG1 genotox	ELG1 repair inh	Rab9 promoter act	SMN2 splice enh	NPC1 promoter act
C=CCN(c1ccc(C(=O)Nc2ccc3c(c2)n(C)c(=O)n3C)cc1)S(C)(=O)=O	2.4%	u	u	3.3%	x	0.0%
O=C(NC1CCCCC1)c1cc(-c2ccccc2Cl)on1	u	20.6µM*	u	2.82µM*	x	u
O=C(NCc1ccco1)c1cc2ccccc2c(=O)o1	15.1µM*	15.0%	u	9.8%	x	12.5%
Cc1ccc(C)c(OCc2cc(C(=O)N3C[C@@H](C)O[C@@H](C)C3)no2)c1	6.01µM*	u	u	1.58µM*	x	2.24µM*
CCCCCC1=C(C(=O)OC)C(C(=O)OCC)N(S(=O)(=O)C(F)(F)F)c2ccccc21 (configuration not stated)	x	-6.5%	u	x	x	x
Cc1ccc(-n2ncc3c2CC(C)(C)CC3NC(=O)CCc2cccnc2)cc1 (configuration not stated)	-2.3%	-3.8%	u	-16.3%	x	-3.4%
Cc1ccc(Nc2nc(N)nc(CN3CCN(Cc4ccc5c(c4)OCO5)CC3)n2)cc1C	-12.7%	-9.0%	13µM*	-17.5%	-22.5%	-9.7%
O=C(COc1ccc2c(c1)CCC2)Nc1ccccn1	0.169µM*	u	u	3.16µM*	x	3.98µM*
CCCc1cc(=O)n2[nH]c(-c3ccc(Cl)cc3)cc2n1	15.1µM*	u	u	2.82µM*	x	u
O=C(CSCc1cnn(-c2ccccc2)c1-n1cccc1)NCc1ccc(F)cc1	6.0%	x	x	x	x	x
Cc1cc(C(=O)CSc2nnnn2C)c(C)n1Cc1ccco1	13.5µM*	u	u	2.82µM*	x	2.82µM*
COc1ccc(Nc2cc(C)c3cc(NC(=O)COc4cccc(C)c4)ccc3n2)cc1	-2.1%	x	x	x	x	x
Cc1cccc(-c2ccc3ncnc(NCc4cc(C)cs4)c3c2)c1	3.6%	x	x	-4.4%	x	-3.2%
CN1C(=O)CC[C@@H]1c1cccnc1	x	x	x	x	-0.8%[20.6 µM]	x
CN(C(=O)CSc1nc2ccccc2n1CC(=O)N(C)C1CCCCC1)c1ccccc1	-2.6%	x	x	x	x	x
COc1ccc(N2CCN(Cc3nc(N)nc(Nc4ccc(C)c(Cl)c4)n3)CC2)cc1	-8.6%	-19.3%	13µM*	-12.2%	12.8%	-11.8%
Cc1ccc(C(=O)N/C(=C/c2ccccc2)C(=O)NCc2ccncc2)cc1	-0.1%	-0.4%	u	-2.1%	x	-1.3%
COc1ccc(C(CNc2ccc(S(C)(=O)=O)cc2[N+](=O)[O-])N(C)C)cc1OC (configuration not stated)	0.9%	-2.6%	-1.4%	-2.0%	x	-0.2%
S=c1[nH]c(-c2ccccc2)cn1/N=C/c1ccc(Br)cc1	u	-8.6%	-16.2%	u	x	15.5%
O=C(O)c1cc(-c2c[nH]c3ccccc23)nc2cc3ccccc3cc12	0.675µM*	17.4%	u	25.3%	x	27.5%
O=S(=O)(NC[C@@H]1CCC[C@H](CNS(=O)(=O)c2c(F)cccc2F)C1)c1ccc2c(c1)OCCO2	0.2%	x	x	1.0%	x	-1.8%
CCSc1nc2c(cnn2-c2ccccc2)c(=O)n1N	13.5µM*	u	u	1.26µM*	x	2.24µM*
CCc1nc2ccccc2n(CCOCCn2c(=O)c(CC)nc3ccccc32)c1=O	-1.3%	-13.6%	23.1µM*	4.7%	1.8%	17.4%
COc1ccc(OC)c(-c2cc(C(=O)Nc3cccc(Cl)c3C)no2)c1	-0.4%	x	x	x	-4.2%	x
O=C(CCSc1ccccn1)c1ccccc1	6.01µM*	-1.6%	-1.1%	-1.6%	2.7%	-1.4%
COc1ccccc1-c1noc(-c2ccccc2C(=O)Nc2ccccc2)n1	10.7µM*	3.8%	1.9%	25.9%	-3.2%	11.2%
